Experimental data: the supplement of paper PMC3334620
In all, about 33,000 sequences were measured (“E-score (-0.5 to 0.5)”: median about -0.056, highest 2% from about 0.38 on). Only a selection was taken, and the highest values are over-represented in it overall.

Biological target: Stb4 (UniProt P50104)
Assay: PBM E-score (8-mer binding enrichment) (E-score (-0.5 to 0.5)); higher = stronger / more preferred TF binding
Details: protein concentration: 200 nM; construct: GST-DNA-binding domain
Experimental: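 Universal 'all 10-mer' protein binding microarrays (Agilent AMADID 015681) probed with GST-tagged S. cerevisiae TFs (full-length or DBD) made by in vitro transcription/translation (PURExpress), about 100-200 nM. Bound TF was detected with fluorescent anti-GST. Each ungapped 8-mer (which stands for itself and its reverse complement) is scored by the PBM enrichment score (E-score), a modified Wilcoxon-Mann-Whitney statistic from -0.5 to +0.5, computed with the Universal PBM Analysis Suite. Scale: above 0.35 generally sequence-specific binding.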

Sequence of UniProt P50104 (P50104 whole entry): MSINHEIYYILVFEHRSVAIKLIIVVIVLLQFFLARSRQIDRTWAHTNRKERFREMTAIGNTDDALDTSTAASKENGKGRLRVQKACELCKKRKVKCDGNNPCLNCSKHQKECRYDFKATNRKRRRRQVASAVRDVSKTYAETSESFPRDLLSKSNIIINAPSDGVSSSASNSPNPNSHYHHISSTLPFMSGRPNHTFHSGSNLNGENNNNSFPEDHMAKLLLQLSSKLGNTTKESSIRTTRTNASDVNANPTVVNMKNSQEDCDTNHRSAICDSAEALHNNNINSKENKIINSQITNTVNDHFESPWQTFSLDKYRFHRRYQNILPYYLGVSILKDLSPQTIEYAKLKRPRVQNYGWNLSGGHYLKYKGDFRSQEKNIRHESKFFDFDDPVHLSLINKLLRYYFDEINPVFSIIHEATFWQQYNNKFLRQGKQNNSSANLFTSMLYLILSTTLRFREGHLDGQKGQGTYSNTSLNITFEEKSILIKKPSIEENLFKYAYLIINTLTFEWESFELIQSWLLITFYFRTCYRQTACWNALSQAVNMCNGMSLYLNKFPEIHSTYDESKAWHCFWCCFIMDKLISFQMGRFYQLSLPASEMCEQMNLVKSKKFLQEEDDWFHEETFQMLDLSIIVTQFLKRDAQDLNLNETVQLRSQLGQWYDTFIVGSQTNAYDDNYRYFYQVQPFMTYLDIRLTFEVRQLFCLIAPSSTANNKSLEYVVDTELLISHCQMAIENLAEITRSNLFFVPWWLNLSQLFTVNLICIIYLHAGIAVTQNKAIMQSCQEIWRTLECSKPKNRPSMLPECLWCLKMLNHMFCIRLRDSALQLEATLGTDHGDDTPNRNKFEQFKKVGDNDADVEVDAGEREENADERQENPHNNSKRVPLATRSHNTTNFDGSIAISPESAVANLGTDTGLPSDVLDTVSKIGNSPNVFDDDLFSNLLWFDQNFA

Row | Sequence | PBM E-score
1 | CCTGGCAC | -0.00805
2 | TACCGAGA | 0.431
3 | AGTGATTG | -0.0135
4 | GCAAAAAC | -0.0252
5 | AGTTTGAG | -0.092
6 | CACGGTCA | -0.197
7 | CAAAATCA | -0.00631
8 | AGTCCGGA | 0.332
9 | CCCGGACC | 0.26
10 | GTCCTCGA | -0.228
11 | GTCGGATA | 0.463
12 | AGAGCCGG | 0.24
13 | CTGATCCA | -0.0972
14 | GTCCGATA | 0.22
15 | CGCCGGAG | 0.168
16 | AGCCGGAA | 0.395
17 | AAGGCTAG | -0.127
18 | ACCATATA | -0.114
19 | ACACCAAT | 0.00344
20 | CTTCCGAC | 0.457
21 | CACGGGTA | 0.333
22 | ACTCGGAT | 0.467
23 | ACATTGAT | 0.0749
24 | CGAGCGCG | 0.235

Row | Sequence | PBM E-score
25 | ATTATCCA | -0.0958
26 | AATATCTA | -0.0944
27 | TCGCGTAA | 0.0292
28 | ACCTAAAG | -0.0577
29 | GACTCGGC | 0.327
30 | CGTCTCAG | -0.235
31 | ATACTAAT | -0.00279
32 | GCGAATCC | -0.0095
33 | CACACTAA | -0.194
34 | AGTTCCCA | -0.0388
35 | GCATCCGC | 0.295
36 | CAGATAGC | -0.0171
37 | ACATATAA | -0.0928
38 | GATTGCTA | -0.122
39 | CGGCCCGA | 0.444
40 | CGCTCGCA | 0.104
41 | ATCCCGGC | 0.323
42 | AACCCGAA | 0.387
43 | ATCGGAAC | 0.428
44 | CCCCGGAA | 0.27
45 | GACGGAAC | 0.317
46 | TCTGACCA | -0.24
47 | CATCTCGG | 0.458
48 | ACCGAAGA | 0.359

Row | Sequence | PBM E-score
49 | CCGAATCC | 0.427
50 | CTCGGGTA | 0.478
51 | GTTTGCGA | -0.155
52 | ACGATCAT | -0.174
53 | CCCTCGCC | -0.217
54 | GTCCTCCA | -0.138
55 | ATCGGGAA | 0.412
56 | CCGATACG | 0.307
57 | ATTCGGAG | 0.324
58 | GATTCCGC | 0.222
59 | AACCTCGT | -0.062
60 | CCGAAGAC | 0.374
61 | AACGGATT | 0.155
62 | CGGATAAA | 0.465
63 | TCTCGGCA | 0.446
64 | GTAAGTAC | 0.00926
65 | AGAAGGAA | 0.0573
66 | TCGAGGAA | -0.13
67 | AATCAATC | 0.055
68 | AATCCGCC | 0.218
69 | GAGCCGCA | 0.0237
70 | CCTCCACC | -0.0886
71 | AGCTCGCC | -0.0787
72 | ATTAACCA | -0.136

Row | Sequence | PBM E-score
73 | ACGGGAGA | 0.12
74 | CTCGACAC | -0.144
75 | ACTATCCG | 0.45
76 | AGACCCGA | 0.419
77 | CATCCCGG | 0.342
78 | CCTCCGGC | 0.295
79 | AGCCGAGG | 0.437
80 | AGGACCCC | -0.0529
81 | CGATTCTC | 0.0534
82 | ATTGATCG | 0.0261
83 | GCTCGTGA | -0.108
84 | TGCCACCA | -0.374
85 | CCACTCCA | -0.146
86 | AGTATCCG | 0.436
87 | ACTTGCGC | -0.0787
88 | CTTCCGCC | 0.297
89 | CCCGAAAA | 0.428
90 | ATGACGAC | 0.0312
91 | AGCATACT | -0.166
92 | CATTCAAA | 0.048
93 | GACGAGAA | -0.169
94 | GCATCTCA | -0.222
95 | AACTGTCC | 0.0472
